For test [1], the system named is DLD1. Briefly: cell viability (CellTiter-Glo) relative to plate median (fraction of plate median); higher = more viable cells. As to conditions: 5 µM; treatment time 24 h; reporter: 7TFP. Summed up: (§1)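 Library compounds were added at a final concentration of 5 µM for 24 h to colorectal cancer cells stably transduced with a lentiviral TCF/Wnt firefly luciferase reporter. Reported values are firefly luciferase or CellTiterGlo luminescence, normalised per well to the plate median. Each value averages two independent replicates.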
A general note: ATP-based viability assays read luminescence as a measure of living cells.

For test [2], the system named is HCT116. Described as above. To be noted: 5 µM; treatment time 24 h; reporter: TCF4/Wnt. Summed up:
as §1

The test system of test [3] is SW480. The test is described as above. As to conditions: 5 µM; treatment time 24 h; reporter: 7TFP. The procedure, abridged:
as §1

Test [4] relates to DLD1. Briefly: TCF/Wnt firefly luciferase reporter signal relative to plate median (fraction of plate median); higher = higher Wnt reporter signal. To be noted: 5 µM; treatment time 24 h; reporter: 7TFP. The procedure, abridged: as §1
A general note: A reporter such as luciferase makes a cellular process visible.

Test [5] concerns SW480. The description is as above. As to conditions: 5 µM; treatment time 24 h; reporter: 7TFP. Summed up:
as §1

± gives the standard deviation of the averaged measurements.

Take `Cc1cc(C)nc(NS(=O)(=O)c2ccc(N)cc2)n1`: the cell viability in test [1] amounted to 1.07 ± 0.11; in test [2] it was 0.975 ± 0.078; in test [3], 1.03 ± 0.047. The “TCF/Wnt firefly luciferase reporter signal” value amounted to 1.025 ± 0.0071 in test [4] and 1.08 ± 0.05 in test [5].
In the same order, the values of `Cc1cccc2c3c(ccc12)C1=C(C(=O)C3=O)[C@@H](C)CO1` are 0.936 ± 0.1, 0.825 ± 0.011, 1.03 ± 0.014, 0.955 ± 0.15 and 1.08 ± 0.15.
With `CC(=O)[C@@]1(O)CC[C@H]2[C@@H]3CCC4=CC(=O)CC[C@]4(C)[C@H]3CC[C@@]21C`, the cell viability is 0.947 ± 0.12 in test [1], 0.926 ± 0.063 in test [2] and 0.922 ± 0.12 in test [3]. Further, the “TCF/Wnt firefly luciferase reporter signal” value in test [4] worked out at 1.035 ± 0.0071; in test [5], 1.02.
As for `Cc1c(C)c2c(c(C)c1O)CCC(C)(CCCC(C)CCCC(C)CCCC(C)C)O2` (stereo not drawn) [alpha-TOCHOPHEROL], the values for the cell viability in test [1], in test [2] and in test [3] were 0.963 ± 0.012, 0.97 ± 0.085 and 1.01 ± 0.017, respectively. Also, the figures for the “TCF/Wnt firefly luciferase reporter signal” value in test [4] and in test [5] were 1.07 ± 0.014 and 1.01 ± 0.16, respectively.
In the same order, the values of `Nc1ccn([C@@H]2O[C@H](CO)[C@@H](O)[C@H]2O)c(=O)n1` are 0.977 ± 0.033, 1.06 ± 0.057, 1.06 ± 0.028, 1.16 ± 0.064 and 1.05 ± 0.057.
For the molecule `CC(=O)N[C@@H](CC(C)C)C(=O)O`, the values for the cell viability in test [1], in test [2] and in test [3] were 1.04 ± 0.014, 1.04 ± 0.093 and 0.966 ± 0.062, respectively. Further, the “TCF/Wnt firefly luciferase reporter signal” value in test [4] is 1.03 ± 0.18; in test [5] it was 1.13 ± 0.057.
Consider `CCCC(C(=O)OCCN(CC)CC)(c1ccccc1)c1ccccc1`, for which the cell viability came out at 1.03 ± 0.098 in test [1], 0.972 ± 0.04 in test [2] and 1.03 ± 0.028 in test [3]. The figures for the “TCF/Wnt firefly luciferase reporter signal” value in test [4] and in test [5] were 1.22 ± 0.22 and 1.06, respectively.
In the same order, the values of `COc1cc2c(=O)c(-c3ccc4c(c3)OCO4)coc2c(OC)c1OC` are 1.05 ± 0.05, 1.01 ± 0.073, 1 ± 0.011, 0.94 ± 0.05 and 0.922 ± 0.026.
Take `CC(=O)O[C@H]1CC[C@]2(C)[C@H]3CC[C@]4(C)C(=CC[C@@]5(C(=O)O)CCC(C)(C)C[C@H]54)[C@]3(C)CC[C@H]2C1(C)C` [3-Acetylaleuritolic acid]: the cell viability in test [1] was found to be 1.01 ± 0.11; in test [2] it was 1.04 ± 0.11; in test [3], 1.01 ± 0.044. For the same molecule, the entries for the “TCF/Wnt firefly luciferase reporter signal” value in test [4] and in test [5] were 0.879 ± 0.0085 and 1.02 ± 0.06, respectively.
Regarding `CN(Cc1cc(Br)cc(Br)c1N)C1CCCCC1`, the cell viability is 0.975 ± 0.036 in test [1], 1.04 ± 0.035 in test [2] and 0.905 ± 0.052 in test [3]. In addition, the “TCF/Wnt firefly luciferase reporter signal” value in test [4] turned out to be 0.8435 ± 0.0035; in test [5], 0.867 ± 0.022.
As for `Nc1ccc(C(=O)NCC(=O)O)cc1`, the results for the cell viability in test [1], in test [2] and in test [3] were 0.988 ± 0.059, 0.962 ± 0.069 and 0.98 ± 0.057, respectively. Moreover, the “TCF/Wnt firefly luciferase reporter signal” value stood at 0.998 ± 0.088 in test [4] and 0.984 ± 0.12 in test [5].
For the molecule `Cc1cc(O)c2c3c(ccc2c1)C(=O)c1c(O)cccc1C3=O` [Tetrangulol], the results for the cell viability in test [1], in test [2] and in test [3] were 1.02 ± 0.065, 0.985 ± 0.018 and 0.972 ± 0.015, respectively. Further, the “TCF/Wnt firefly luciferase reporter signal” value amounted to 0.978 ± 0.023 in test [4] and 0.974 ± 0.035 in test [5].
For `CC[C@H]1OC(=O)[C@H](C)[C@@H](O[C@H]2C[C@@](C)(OC)[C@@H](O)[C@H](C)O2)[C@H](C)[C@@H](O[C@@H]2O[C@H](C)C[C@H](N(C)C)[C@H]2O)[C@](C)(O)C[C@@H](C)C(=O)[C@H](C)[C@@H](O)[C@]1(C)O`, the cell viability in test [1] worked out at 1.01 ± 0.05; in test [2], 0.986 ± 0.034; in test [3] it was 1 ± 0.028. The “TCF/Wnt firefly luciferase reporter signal” value in test [4] turned out to be 0.924 ± 0.09; in test [5] it was 0.874 ± 0.051.
Consider `Cc1cc(NC(=O)C2=C(O)c3ccccc3S(=O)(=O)N2C)no1`, for which the cell viability in test [1] worked out at 1.04 ± 0.064; in test [2], 0.88 ± 0.036; in test [3], 1.004 ± 0.0085. The results for the “TCF/Wnt firefly luciferase reporter signal” value in test [4] and in test [5] were 0.945 ± 0.15 and 0.993 ± 0.18, respectively.
Take `CC(C)(CO)C(O)C(=O)NCCCO` (stereo not given): the cell viability is 1.05 ± 0.16 in test [1], 1.06 ± 0.028 in test [2] and 1.07 ± 0.064 in test [3]. The “TCF/Wnt firefly luciferase reporter signal” value in test [4] worked out at 0.992 ± 0.068; in test [5] it was 0.978 ± 0.074.

For the origin of these results see the supplement of paper PMC6522484.
